# Columns and labels:
# Experiment in all cases: thermal shift delta Tm vs DMSO control; higher = stronger stabilization (binding)
# Details in all cases: 12.5 µM; protein concentration 2 µM
# LOC_OS01G01410-cb001 = tested on: LOC_OS01G01410-cb001
# Outline: (§1)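 Heating from 25°C to 95°C at 0.05°C/s, fluorescence was recorded for 19.5 μl wells of 2 μM E. coli-expressed, purified rice kinase domain in 100 mM potassium phosphate pH 7.5, 150 mM NaCl, 10% glycerol and 5 × SYPRO Orange with compound in DMSO. Boltzmann fits gave melting temperatures for this differential scanning fluorimetry assay. The shift reported is the mean of three replicates against the DMSO-only protein.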
# LOC_OS01G02750-cb003 = tested on: LOC_OS01G02750-cb003
# Outline: as §1
# LOC_OS01G10900-cb004 = tested on: LOC_OS01G10900-cb004
# Outline: as §1
# LOC_OS01G13800-cb001 = tested on: LOC_OS01G13800-cb001
# Outline: as §1
# LOC_OS01G14860-cb001 = tested on: LOC_OS01G14860-cb001
# Outline: as §1
# LOC_OS01G21960-cb002 = tested on: LOC_OS01G21960-cb002
# Outline: as §1
# LOC_OS01G48390-cb002 = tested on: LOC_OS01G48390-cb002
# Outline: as §1
# LOC_OS01G51400-cb002 = tested on: LOC_OS01G51400-cb002
# Outline: as §1
# LOC_OS01G52050-cb004 = tested on: T1, LOC_OS01G52050-cb004
# T1 sequence (whole entry): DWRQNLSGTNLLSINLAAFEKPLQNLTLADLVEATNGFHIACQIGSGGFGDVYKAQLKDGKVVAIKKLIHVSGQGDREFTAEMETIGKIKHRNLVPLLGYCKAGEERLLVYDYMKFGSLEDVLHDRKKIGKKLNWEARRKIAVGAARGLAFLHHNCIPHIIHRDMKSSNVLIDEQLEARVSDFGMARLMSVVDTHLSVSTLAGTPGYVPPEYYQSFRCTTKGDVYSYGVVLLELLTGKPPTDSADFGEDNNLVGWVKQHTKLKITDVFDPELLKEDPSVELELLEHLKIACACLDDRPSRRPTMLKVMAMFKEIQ
# Outline: as §1
# LOC_OS01G60330-cb001 = tested on: LOC_OS01G60330-cb001
# Outline: as §1
# LOC_OS01G63280-cb003 = tested on: LOC_OS01G63280-cb003
# Outline: as §1
# LOC_OS01G67340-cb003 = tested on: LOC_OS01G67340-cb003
# Outline: as §1
# LOC_OS01G70970-cb002 = tested on: LOC_OS01G70970-cb002
# Outline: as §1
# LOC_OS02G07810-cb001 = tested on: LOC_OS02G07810-cb001
# Outline: as §1
# LOC_OS02G08530-cb003 = tested on: LOC_OS02G08530-cb003
# Outline: as §1
# LOC_OS02G14120-cb001 = tested on: LOC_OS02G14120-cb001
# Outline: as §1
# LOC_OS02G17970-cb001 = tested on: LOC_OS02G17970-cb001
# Outline: as §1
# LOC_OS01G57100-cb003 = tested on: LOC_OS01G57100-cb003
# Outline: as §1
# LOC_OS01G60700-cb002 = tested on: LOC_OS01G60700-cb002
# Outline: as §1
# LOC_OS01G39600-cb002 = tested on: LOC_OS01G39600-cb002
# Outline: as §1
# 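Note: purified Escherichia coli-expressed rice kinase domain construct.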
compound,measurement,setting,value
COC(=O)[C@]12CCC(C)(C)C[C@H]1[C@H]1C(=O)C=C3[C@@]4(C)C=C(C#N)C(=O)C(C)(C)[C@@H]4CC[C@@]3(C)[C@]1(C)CC2 [Bardoxolone Methyl],thermal shift delta Tm,LOC_OS01G01410-cb001,-2.64 °C
same,thermal shift delta Tm,LOC_OS01G02750-cb003,0 °C
same,thermal shift delta Tm,LOC_OS01G10900-cb004,-14.8 °C
same,thermal shift delta Tm,LOC_OS01G13800-cb001,-0.32 °C
same,thermal shift delta Tm,LOC_OS01G14860-cb001,-4.11 °C
same,thermal shift delta Tm,LOC_OS01G21960-cb002,-0.25 °C
same,thermal shift delta Tm,LOC_OS01G48390-cb002,-0.51 °C
same,thermal shift delta Tm,LOC_OS01G51400-cb002,-7.84 °C
same,thermal shift delta Tm,LOC_OS01G52050-cb004,-10.5 °C
same,thermal shift delta Tm,LOC_OS01G60330-cb001,-0.58 °C
same,thermal shift delta Tm,LOC_OS01G63280-cb003,-6.77 °C
same,thermal shift delta Tm,LOC_OS01G67340-cb003,-5.05 °C
same,thermal shift delta Tm,LOC_OS01G70970-cb002,-11 °C
same,thermal shift delta Tm,LOC_OS02G07810-cb001,0.28 °C
same,thermal shift delta Tm,LOC_OS02G08530-cb003,-2.07 °C
same,thermal shift delta Tm,LOC_OS02G14120-cb001,-4.67 °C
same,thermal shift delta Tm,LOC_OS02G17970-cb001,-0.5 °C
Cc1cc(O)c2c(c1)C(=O)c1cccc(O)c1C2=O [Chrysophanic Acid],thermal shift delta Tm,LOC_OS01G01410-cb001,-0.01 °C
same,thermal shift delta Tm,LOC_OS01G02750-cb003,-3.42 °C
same,thermal shift delta Tm,LOC_OS01G10900-cb004,1.45 °C
same,thermal shift delta Tm,LOC_OS01G13800-cb001,0.25 °C
same,thermal shift delta Tm,LOC_OS01G14860-cb001,0.31 °C
same,thermal shift delta Tm,LOC_OS01G21960-cb002,0.83 °C
same,thermal shift delta Tm,LOC_OS01G48390-cb002,1.12 °C
same,thermal shift delta Tm,LOC_OS01G51400-cb002,-0.16 °C
same,thermal shift delta Tm,LOC_OS01G52050-cb004,-0.47 °C
same,thermal shift delta Tm,LOC_OS01G57100-cb003,5.05 °C
same,thermal shift delta Tm,LOC_OS01G60330-cb001,0.02 °C
same,thermal shift delta Tm,LOC_OS01G60700-cb002,0.52 °C
same,thermal shift delta Tm,LOC_OS01G70970-cb002,-3.4 °C
same,thermal shift delta Tm,LOC_OS02G07810-cb001,0.6 °C
same,thermal shift delta Tm,LOC_OS02G08530-cb003,-0.63 °C
same,thermal shift delta Tm,LOC_OS02G14120-cb001,-2.71 °C
same,thermal shift delta Tm,LOC_OS02G17970-cb001,1.94 °C
O=c1ccc2ccc(O)c(O)c2o1 [Daphnetin],thermal shift delta Tm,LOC_OS01G01410-cb001,0.85 °C
same,thermal shift delta Tm,LOC_OS01G10900-cb004,0.22 °C
same,thermal shift delta Tm,LOC_OS01G13800-cb001,0.62 °C
same,thermal shift delta Tm,LOC_OS01G14860-cb001,0.62 °C
same,thermal shift delta Tm,LOC_OS01G21960-cb002,1.18 °C
same,thermal shift delta Tm,LOC_OS01G39600-cb002,-0.43 °C
same,thermal shift delta Tm,LOC_OS01G48390-cb002,0.92 °C
same,thermal shift delta Tm,LOC_OS01G51400-cb002,0.41 °C
same,thermal shift delta Tm,LOC_OS01G52050-cb004,0.08 °C
same,thermal shift delta Tm,LOC_OS01G57100-cb003,4.5 °C
same,thermal shift delta Tm,LOC_OS01G60330-cb001,1.15 °C
same,thermal shift delta Tm,LOC_OS01G60700-cb002,1.06 °C
same,thermal shift delta Tm,LOC_OS01G63280-cb003,0.68 °C
same,thermal shift delta Tm,LOC_OS01G67340-cb003,0.06 °C
same,thermal shift delta Tm,LOC_OS01G70970-cb002,0.05 °C
same,thermal shift delta Tm,LOC_OS02G07810-cb001,1.27 °C
same,thermal shift delta Tm,LOC_OS02G08530-cb003,1.2 °C
same,thermal shift delta Tm,LOC_OS02G14120-cb001,0.72 °C
same,thermal shift delta Tm,LOC_OS02G17970-cb001,1.06 °C
CC(=O)O/N=C1/C(c2c(O)[nH]c3cc(Br)ccc23)=Nc2ccccc21 [BIO-acetoxime],thermal shift delta Tm,LOC_OS01G01410-cb001,2.35 °C
same,thermal shift delta Tm,LOC_OS01G02750-cb003,-1.15 °C
same,thermal shift delta Tm,LOC_OS01G10900-cb004,-2.37 °C
same,thermal shift delta Tm,LOC_OS01G14860-cb001,6.31 °C
same,thermal shift delta Tm,LOC_OS01G21960-cb002,0.48 °C
same,thermal shift delta Tm,LOC_OS01G39600-cb002,-0.05 °C
same,thermal shift delta Tm,LOC_OS01G48390-cb002,3.95 °C
same,thermal shift delta Tm,LOC_OS01G51400-cb002,0.25 °C
same,thermal shift delta Tm,LOC_OS01G52050-cb004,0.12 °C
same,thermal shift delta Tm,LOC_OS01G57100-cb003,-10.7 °C
same,thermal shift delta Tm,LOC_OS01G60330-cb001,0.36 °C
same,thermal shift delta Tm,LOC_OS01G60700-cb002,-0.6 °C
same,thermal shift delta Tm,LOC_OS01G63280-cb003,0.15 °C
same,thermal shift delta Tm,LOC_OS01G67340-cb003,-1.03 °C
same,thermal shift delta Tm,LOC_OS01G70970-cb002,-1.11 °C
same,thermal shift delta Tm,LOC_OS02G08530-cb003,2.87 °C
same,thermal shift delta Tm,LOC_OS02G14120-cb001,-2.97 °C
C=CC(=O)Nc1cccc(Oc2nc(Nc3ccc(N4CCN(C)CC4)cc3)ncc2Cl)c1,thermal shift delta Tm,LOC_OS01G01410-cb001,4.21 °C
same,thermal shift delta Tm,LOC_OS01G10900-cb004,3.56 °C
same,thermal shift delta Tm,LOC_OS01G13800-cb001,0.23 °C
same,thermal shift delta Tm,LOC_OS01G14860-cb001,1.91 °C
same,thermal shift delta Tm,LOC_OS01G21960-cb002,1.42 °C
same,thermal shift delta Tm,LOC_OS01G39600-cb002,3.8 °C
same,thermal shift delta Tm,LOC_OS01G48390-cb002,7.69 °C
same,thermal shift delta Tm,LOC_OS01G51400-cb002,1.75 °C
same,thermal shift delta Tm,LOC_OS01G52050-cb004,3.38 °C
same,thermal shift delta Tm,LOC_OS01G57100-cb003,-0.75 °C
same,thermal shift delta Tm,LOC_OS01G60330-cb001,1.82 °C
same,thermal shift delta Tm,LOC_OS01G60700-cb002,0.8 °C
same,thermal shift delta Tm,LOC_OS01G63280-cb003,0.27 °C
same,thermal shift delta Tm,LOC_OS01G67340-cb003,-0.1 °C
same,thermal shift delta Tm,LOC_OS01G70970-cb002,3.9 °C
same,thermal shift delta Tm,LOC_OS02G07810-cb001,0.94 °C
same,thermal shift delta Tm,LOC_OS02G08530-cb003,2.58 °C
same,thermal shift delta Tm,LOC_OS02G14120-cb001,8.31 °C
same,thermal shift delta Tm,LOC_OS02G17970-cb001,0 °C
O=C1Nc2ccc(I)cc2/C1=C/c1cc(Br)c(O)c(Br)c1,thermal shift delta Tm,LOC_OS01G01410-cb001,5.94 °C
same,thermal shift delta Tm,LOC_OS01G02750-cb003,0.5 °C
same,thermal shift delta Tm,LOC_OS01G10900-cb004,6.08 °C
same,thermal shift delta Tm,LOC_OS01G13800-cb001,2.56 °C
same,thermal shift delta Tm,LOC_OS01G14860-cb001,5.73 °C
same,thermal shift delta Tm,LOC_OS01G21960-cb002,5.54 °C
same,thermal shift delta Tm,LOC_OS01G39600-cb002,25.1 °C
same,thermal shift delta Tm,LOC_OS01G48390-cb002,2.41 °C
same,thermal shift delta Tm,LOC_OS01G51400-cb002,0.7 °C
same,thermal shift delta Tm,LOC_OS01G52050-cb004,3.09 °C
same,thermal shift delta Tm,LOC_OS01G57100-cb003,7.97 °C
same,thermal shift delta Tm,LOC_OS01G60330-cb001,7.94 °C
same,thermal shift delta Tm,LOC_OS01G60700-cb002,2.48 °C
same,thermal shift delta Tm,LOC_OS01G70970-cb002,2.79 °C
same,thermal shift delta Tm,LOC_OS02G07810-cb001,3.4 °C
same,thermal shift delta Tm,LOC_OS02G08530-cb003,4.19 °C
same,thermal shift delta Tm,LOC_OS02G14120-cb001,5.66 °C
same,thermal shift delta Tm,LOC_OS02G17970-cb001,3.87 °C
